Test results from ChEMBL document CHEMBL3988442, “University of Dundee, Small-Polar-MMV Screening Library” (2021).

Columns and labels:
[1] = biological target: T1, Aspartate--tRNA(Asp/Asn) ligase (Mycobacterium tuberculosis (strain ATCC 25618 / H37Rv)) (UniProt P9WFW3); assay: Assay for Asp RNA synthetase-1 from Mycobacterium tuberculosis; type: functional; set-up: scale not given: direction of the effect not stated beside the values; settings: 30 µM; note: in the data most compounds retested in dose-response had high values
T1 sequence (whole entry): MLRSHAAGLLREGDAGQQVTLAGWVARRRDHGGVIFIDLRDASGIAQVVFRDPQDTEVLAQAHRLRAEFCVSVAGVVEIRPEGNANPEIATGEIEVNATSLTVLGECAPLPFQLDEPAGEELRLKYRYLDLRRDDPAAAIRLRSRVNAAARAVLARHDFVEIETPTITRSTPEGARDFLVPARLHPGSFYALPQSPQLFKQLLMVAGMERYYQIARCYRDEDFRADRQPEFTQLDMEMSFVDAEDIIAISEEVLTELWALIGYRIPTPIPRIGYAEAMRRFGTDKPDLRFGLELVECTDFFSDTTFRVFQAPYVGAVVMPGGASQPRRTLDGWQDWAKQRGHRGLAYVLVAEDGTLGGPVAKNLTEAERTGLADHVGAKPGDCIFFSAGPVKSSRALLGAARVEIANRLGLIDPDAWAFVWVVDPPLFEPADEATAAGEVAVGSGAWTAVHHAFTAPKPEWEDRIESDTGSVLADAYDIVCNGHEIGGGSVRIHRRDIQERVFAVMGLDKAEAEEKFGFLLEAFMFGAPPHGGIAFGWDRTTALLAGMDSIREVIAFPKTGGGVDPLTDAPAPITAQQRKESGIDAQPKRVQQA

[2] = biological target: Shiga toxin 2 (Escherichia coli O157:H7) (UniProt P09385+P09386); assay: E. coli 0.157:H7 Shiga Toxin SOP - stx2 screening assay; type: functional; set-up: scale not given: direction of the effect not stated beside the values; settings: 30 µM

SMILES | Percent Effect [1] [%] | Percent Effect [2] [%]
CC(NC(=O)Nc1cc(F)ccc1N1CCCCC1)c1nncn1C (configuration not stated) | -3.23 | 20.1
CN1CCN(CC2CC2)C(=O)c2cnc(N3CC[C@@H](O)C3)nc21 | 3.75 | -9.73
CC(C)C(C)NC(=O)Nc1ccccc1CN1CCOCC1 (configuration not stated) | 3.91 | 9.92
CCS(=O)(=O)N1CCC[C@]2(C(=O)N(C)C)CN(c3ccccn3)C[C@@H]2C1 | 0.903 | -10.3
CCc1nc(C2CCCN2C(=O)CCCn2cccn2)no1 (configuration not stated) | -0.232 | -5.5
CN(C)C(=O)N1C[C@@H]2CCCO[C@@H]2[C@H](N(C)Cc2ccco2)C1 | -1.32 | -18.8
CCNC(=O)CCc1c(C)nc2cc(O)nn2c1C | 4.16 | -21.5
COc1cc(C(=O)Nc2nc(C)no2)ccc1C | -0.143 | -2.1
COCCc1noc(CN2CCCCC2Cn2nc(C)cc2C)n1 (configuration not stated) | -0.417 | 1.32
O=C(NCC1CCOC1)c1ccc(OCC(F)(F)F)nc1 (configuration not stated) | -2.12 | -17.6
c1csc(N2CCCN(Cc3nc(C4CC4)no3)CC2)n1 | -1.91 | 12.8
Cc1ncsc1C(=O)N(C)Cc1ccncc1 | -4.5 | 27.3
COCCN1C[C@@H](C)[C@@]2(COCCN(C(=O)c3cnc(C)cn3)C2)C1 | -1.78 | -19.1
Fc1cnc(N2CCCC3(CN(Cc4ccncc4)CCO3)C2)nc1 (configuration not stated) | 7.9 | -0.17
CC(C)CS(=O)(=O)CC(=O)N(C)Cc1ccc(OC(F)F)cc1 | -0.457 | 4.95
Cc1ccc(CN2CCC3(CC2)OC(C(=O)N(C)C)c2ccccc23)o1 (configuration not stated) | 3.43 | -27.1
Cc1ccc(-c2nnc(CN3CCOC(Cn4cccn4)C3)o2)cc1 (configuration not stated) | -0.257 | -10.3
COc1ccc(NC(=O)Cn2nc(C)c(C)cc2=O)cc1OC | -0.123 | -13.1
COc1ncc(-c2nccn2CCN(C)C)cn1 | -0.836 | -6.87
Cc1ccc(-c2noc(CN3CCOC(Cn4cncn4)C3)n2)cc1 (configuration not stated) | 3.79 | 5.98
COc1c(CNCc2ccc(C(=O)N(C)C)cc2)c(C)nn1C | 2.9 | -13.9
CC(=O)NC(C)c1ccc(OCC2CC2)c(F)c1 (configuration not stated) | 0.15 | 4.12
c1ccc2oc(CCCN3CCCC3Cn3cncn3)nc2c1 (configuration not stated) | -1.22 | 7.93
CCCn1c(C)cc(C(=O)CN2C(=O)c3ccccc3CS2(=O)=O)c1C | 0.257 | -23.8
COc1cccc(C2CC(=O)Nc3nc(N4CCOCC4)sc32)c1OC (configuration not stated) | 63.4 | -3.76
CO[C@@H]1CCN(C(=O)c2ccccn2)[C@H]1Cc1ccccc1 | 3.21 | 4.36

SMILES | Percent Effect [1] [%] | Percent Effect [2] [%]
CN(C)Cc1nc(C(C)(C)NC(=O)C2CC(=O)N(CC3CC3)C2)no1 (configuration not stated) | -5.01 | 25.1
N#Cc1ccnc(N2CCN(C(=O)Cc3ccc4c(c3)CCO4)CC2)c1 | 0.144 | 6.14
CCN(C(c1cccnc1)c1ccc2c(c1)CCO2)S(C)(=O)=O (configuration not stated) | -3.44 | -49.4
Cc1cc(C)n(CC2CCCN2Cc2c(C)noc2C)n1 (configuration not stated) | -2.12 | -12.7
Cc1cnn(CC2CCCCN2C(=O)c2cc(C(N)=O)cs2)c1 (configuration not stated) | -2.6 | 1.14
O=C(Nc1ccccc1OC(F)F)C1=NN(c2ccccc2)C(=O)CN1 | 9.31 | -3.57
CC(C)NC(=O)[C@@H]1C[C@H](N)CN1C(=O)c1cc2c([nH]c1=O)CCCC2 | 2.4 | -1.55
Cc1nc(CN2CCc3cncnc3C2)oc1C | -1.67 | -14.4
CN1CCC(Oc2ccc(NC(=O)c3cccc(Cl)c3)cc2)CC1 | -0.327 | -51
O=C(c1cccc2c1OCO2)N1CCCC(n2cccn2)C1 (configuration not stated) | -0.706 | 17.8
Cc1oncc1C(=O)N1CCC2(CC1)CC(c1ccccc1)C(=O)N2C (configuration not stated) | -1.78 | -15.3
CCOCCCC(=O)NCCC(=O)N1CCN(c2ccccn2)CC1 | 0.809 | -65.6
Cc1cc(C(=O)N2CCC(c3nccn3CCCN(C)C)CC2)no1 | 7.7 | -11.8
CN(Cc1ccc(F)cc1)CC1(O)CCN(C(=O)c2cccn2C)C1 (configuration not stated) | -4.54 | -9.28
CNC(=O)CC1CCN(Cc2nc(-c3ccc(SC)cc3)oc2C)CC1 | -1.17 | -3.87
CN(C)CC1CN(Cc2ccc3c(c2)OCO3)Cc2nccn2C1 (configuration not stated) | 9.35 | 4.74
Cc1n[nH]c(C)c1C1CCCN1C(=O)NCC(=O)NC(C)(C)C (configuration not stated) | 1.47 | -24.4
O=C(CCc1cc2n(n1)CCCN(C(=O)c1cccnc1)C2)NC1CC1 | -2.01 | -9.98
c1ncn(CC2CCCN(Cc3nc(C4CC4)no3)C2)n1 (configuration not stated) | -2.51 | -1.62
Cc1cccc(NC(=O)Cn2ncc(SCC(N)=O)c(Cl)c2=O)c1C | -2.73 | 5.03
O=C(CN1CCOC(Cn2cccn2)C1)Nc1nncs1 (configuration not stated) | -1.58 | -15.4
Cc1nn(C)c(C)c1C1CCCN1C(=O)c1ccc(Cl)o1 (configuration not stated) | -1.9 | -17.4
O=C(COc1coc(CN2CCCCC2)cc1=O)Nc1ccccc1Cl | 0.319 | -4.27
CCc1ccc(CCC(=O)N2CCOCC2c2ncon2)cc1 (configuration not stated) | 2.77 | 20.7
CN1CCN(C[C@@H]2OC[C@H]3CN(Cc4cccc(F)c4)CC[C@H]32)CC1 | -1.14 | 11.3
